CYP2C9 act – increases human cytochrome P450 2C9 activity; actives 1.4% (n = 96,000); activation factor at 5 µM; AID 1024; recombinant CYP2C9, luciferin-H conversion, luminescence; active compounds read high; factor 1 = untreated enzyme, 0 = blocked;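 active = activation factor of 2 or more for CYP2C9 at a 5 µM dose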;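 also: 0 = sulfaphenazole-blocked wells and 1 = vehicle-only wells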
Target sequence (P11712 whole entry, looked up): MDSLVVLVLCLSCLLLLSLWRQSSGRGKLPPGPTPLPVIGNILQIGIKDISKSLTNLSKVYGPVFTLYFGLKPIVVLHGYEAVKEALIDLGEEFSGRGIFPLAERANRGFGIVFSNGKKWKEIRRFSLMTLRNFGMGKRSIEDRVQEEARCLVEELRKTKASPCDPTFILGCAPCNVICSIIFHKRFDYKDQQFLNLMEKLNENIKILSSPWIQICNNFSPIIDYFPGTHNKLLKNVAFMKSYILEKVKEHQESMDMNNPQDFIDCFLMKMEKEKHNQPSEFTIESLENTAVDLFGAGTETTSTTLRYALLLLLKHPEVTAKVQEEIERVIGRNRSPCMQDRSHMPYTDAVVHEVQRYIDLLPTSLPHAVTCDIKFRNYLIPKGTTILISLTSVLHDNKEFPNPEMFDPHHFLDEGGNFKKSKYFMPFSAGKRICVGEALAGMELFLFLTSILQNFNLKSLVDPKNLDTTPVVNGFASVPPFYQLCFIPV
CYP2C19 act – activators of human cytochrome P450 2C19; recombinant CYP2C19, luciferin-H EGE luminescence; active compounds read high; 0 = fully inhibited enzyme, 1 = untreated enzyme; activation factor at 5 µM; 96,000 tested, under 10 active;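 active = activation factor of at least 2 at 5 µM in the primary screen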;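 also: 0 = wells with 2.5 mM tranylcypromine and 1 = vehicle-only wells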
CYP2C9 inhib – blocks human cytochrome P450 2C9 | P11712 | inhibition, % at 5 µM | AID 777 | actives 20% (n = 96,000) | CYP2C9 Supersomes, luciferin-H conversion, luminescence;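 active = blocking of liver enzyme CYP2C9 beyond about 50% at 5 µM, limit read from the data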
CYP2C19 inh – inhibitors of human CYP2C19 | CYP2C19 Supersomes, luciferin-H EGE luminescence, 30 min | actives 21% (n = 96,000) | inhibition, % at 5 µM;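 active = CYP2C19 inhibition above a set limit at 5 µM in the primary screen, cut at about 50% in these data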;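 also: plate controls were negative control wells for no effect and 2.5 mM tranylcypromine positive control for full effect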
Measles CPE – protection of cells from measles virus; actives 1.5% (n = 140,000); Measles virus-infected cells, CPE protection, absorbance; protection (pct of control), % at 4 µM; in the data active = protection mostly above about 24%, no sharp cut-off; inactive = mostly below about 26%
Active calls of the source: *; / = no result shown. Shown are actives, neighbours in structure and some others; about 22% of the full set was active somewhere.

SMILES	CYP2C9 act	CYP2C19 act	CYP2C9 inhib	CYP2C19 inh	Measles CPE
Nc1ccc2nc(-c3cccnc3)[nH]c2c1	/	/	/	/	12.0
Cc1ccc(NC(=O)N(Cc2cccnc2)Cc2ccco2)cc1C	0.2	0	78.4*	96.0*	9.4
Cc1ccc(N2C(=O)Nc3ccc(Br)cc3C2(O)C(=O)NCCCN(C)C)cc1C (stereo not drawn)	1	0.9	3.8	13.0	50.0*
CCOc1ccc(/C=N/Nc2nc(N3CCCC3)nc(N3CCCC3)n2)cc1OC	1	1.1	-0.4	-8.4	4.1
COc1ccccc1NC(=O)CCc1c(C)[nH]c(=O)c(C#N)c1C	1	1	1.8	-0.6	7.5
Cc1ccc(SCc2[nH]nc3c2C2(C(=O)Nc4ccc([N+](=O)[O-])cc42)C(C#N)=C(N)O3)cc1 (stereo not drawn)	0.5	0.7	52.5*	33.5	17.4
O=C(c1ccc(-c2ccccc2)cc1)N1CCCC1	0.9	0.9	8.5	7.4	4.8
CCc1ccc2[nH]c(=O)c(CN(CCCN3CCOCC3)C(=O)Nc3ccc(F)cc3)cc2c1	0.6	0.4	43.5	55.3*	0.9
COCCn1c(SCCCC(=O)c2ccc(Br)cc2)nnc1-c1ccncc1	0.2	0.1	84.6*	93.8*	20.7
C=CCn1c(=O)c2ccccc2n2c(SCC(=O)NCCc3ccccc3)nnc12	0.7	0.5	29.1	51.4*	8.1
O=C1c2ccccc2C(=O)N1OCc1cccc(Cl)c1	1.1	0.2	-5.4	76.0*	2.4
CSc1ccc(Cl)c(C(=O)OCC(=O)N2CCOCC2)c1	1.7	0.5	-67.1	50.9*	15.0
Cc1ccc(N(C(C)C(=O)Nc2ccc3c(c2)OCO3)S(C)(=O)=O)cc1 (stereo not drawn)	0.6	0.3	43.0	66.8*	3.8
CC1=C(C(=O)OCc2ccccc2)C(c2ccc(N3CCOCC3)cc2)NC(=O)N1 (stereo not drawn)	0.6	0.7	44.4	29.2	4.0
O=[N+]([O-])c1ccccc1C1Nc2cccc3cccc(c23)N1	0.3	0	69.5*	99.2*	3.4
CCOc1ccc(-n2nc(C(=O)N3CCN(CC)CC3)c3ccccc3c2=O)cc1	/	/	/	/	6.5
COc1ccc(OC)c(S(=O)(=O)N2CCC(C(=O)NCCc3ccccc3)CC2)c1	3.2*	0.6	-216.5	41.2	4.1
O=C(Cn1c(CN2CCCCC2)nc2ccccc2c1=O)Nc1ccccc1	0.6	0.1	40.9	88.2*	5.4
COc1ccc(C)cc1NC(=O)CN(Cc1nnc(-c2ccc(Cl)cc2)o1)C1CCCC1	0.9	0.6	9.8	35.6	9.4
Cc1ccc(Cn2c(=N)n(CC(O)COc3ccccc3)c3ccccc32)cc1 (stereo not drawn)	0.9	0.5	13.5	53.1*	7.0
CCC1CCCCN1C(=O)Cn1c(C(=O)OC)cc2ccsc21 (stereo not drawn)	0.6	0.5	37.8	52.6*	12.0
O=C(Nc1ccc(N2CCN(C(=O)c3cccs3)CC2)c(Cl)c1)c1ccco1	0.5	0.7	54.2*	32.3	3.1
N#CCSc1nc2ccccc2c(=O)n1CCC(=O)NC1CCCCC1	1.2	0	-24.8	96.6*	2.8
COc1ccc(C(C)=O)cc1CN1C(=O)C(C)N(c2ccc(C)cc2)C1=O (stereo not drawn)	0.2	0.2	84.4*	81.8*	8.6
C=CCNC(=O)c1onc(CSc2ccc(C)c(C)c2)c1C(=O)O	0.1	0.1	88.4*	94.1*	13.6
SMILES	CYP2C9 act	CYP2C19 act	CYP2C9 inhib	CYP2C19 inh	Measles CPE
CN1CCN(S(=O)(=O)c2ccc(C(=O)Nc3ccccc3)cc2)CC1	1	1.1	1.9	-7.1	21.0
CCOC(=O)N1CCN(C(=S)Nc2cccc(C)c2C)CC1	/	/	/	/	14.4
O=C(C1CCCN(S(=O)(=O)c2cccs2)C1)N1CCC(N2CCCCC2)CC1 (stereo not drawn)	0.9	1.1	7.9	-11.3	5.1
N#Cc1cccc(C(c2nnnn2C2CCCC2)N2CCC(Cc3ccccc3)CC2)c1 (stereo not drawn)	/	/	/	/	-1.5
CC(Oc1ccc(-c2ccccc2)c(F)c1)c1ccn(S(=O)(=O)c2ccc(Br)cc2)n1 (stereo not drawn)	0.3	0.4	71.3*	58.5*	10.4
N#CC1=C(N)N(c2ccccc2Sc2ccccc2)C(=O)C1	0.9	0.8	9.9	15.6	4.5
Clc1ccc(-c2nnc(N3CCCC3)nn2)cc1	0.9	0.7	6.9	26.1	6.1
CCn1c(SCC(=O)Nc2cc(C)on2)nc2sc3c(c2c1=O)CCCC3	/	/	/	/	13.9
O=C(CSCc1ccccc1)Nc1cccc(C(=O)Nc2ccccc2C(=O)O)c1	0	0.9	95.2*	10.1	7.0
O=C(NCc1ccco1)c1ccc(COc2cc(Cl)ccc2Cl)cc1	/	/	/	/	13.8
COc1cc(NS(=O)(=O)c2ccc(C)c(C)c2)c(OC)cc1Cl	0.1	0	94.6*	100.4*	4.0
CC1CCCCC1NC(=O)C(Cc1ccccc1)NS(=O)(=O)c1cccs1 (stereo not drawn)	0.3	0.2	73.4*	83.6*	5.5
Cc1cc(=O)[nH]c(SCCCOc2ccc(F)cc2)n1	1	0.9	1.0	13.5	14.8
CCC(=O)Nc1ccc(C(=O)Nc2ccc(OC)cc2[N+](=O)[O-])cc1	/	/	/	/	23.6
O=C(CN1CC(c2ccccc2)CC1=O)OCc1cccc(Br)c1 (stereo not drawn)	0.9	0.8	11.8	24.7	5.6
CC1CCCC(N2CCN(C(=O)c3cccc(F)c3)CC2)C1 (stereo not drawn)	0.6	0.1	42.0	88.7*	1.2
O=C(O)CCC(=O)NNC(=O)c1cccc(Br)c1	/	/	/	/	59.1*
CC(=O)N(C)c1ccc(NS(=O)(=O)Cc2ccccc2)cc1	1	0.9	-1.3	6.1	11.3
CCCC(=O)Nc1ccc(S(=O)(=O)N2CCOCC2)cc1	/	/	/	/	23.2
CCn1c(C(Cc2ccccc2)NC(=O)COC)nc2ccccc21 (stereo not drawn)	0.8	0.2	21.9	80.7*	-0.1
O=C(c1ccc(Cl)c(S(=O)(=O)N2CCCC2)c1)N1CCN(c2ccccn2)CC1	0.7	0.9	31.8	11.4	19.9
CC1=CC(C)C2C(=O)N(CCC[N+](C)(C)C)C(=O)C2C1 (stereo not drawn)	0.9	0.9	11.2	6.0	17.9
CN(C)S(=O)(=O)c1cccc(C(=O)OCC(=O)NCc2ccccc2)c1	1	1.1	3.1	-7.0	18.0
CCOc1ccc(C(CCc2ccccc2)NC(=O)c2ccccc2F)cc1OCC (stereo not drawn)	0.2	0.2	78.1*	77.2*	10.4
Cc1ccc(N2C(=O)N(CC(=O)N(C)Cc3ccccc3)C(=O)C2C)cc1 (stereo not drawn)	1.1	0.9	-5.1	5.9	4.1
CCc1nc(SCC(=O)NCCc2ccccc2)n[nH]1	1	0.4	-0.6	56.1*	18.7
O=S(=O)(Nc1ccncc1Cl)c1ccccc1	0.3	1.1	70.3*	-9.0	10.6

Assay outcomes: PubChem BioAssay, several laboratories
